Compound activity from PubChem.
NTR1 agonist: NTR1 (human) agonism; P30989; NTR1-U2OS beta-arrestin-GFP spot imaging, agonist mode; activation, % at 20 µM; 0.17% of 330,000 active;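 active = activation at or above 40% of the spot to cytoplasm intensity ratio, with at least 20 cells analyzed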;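 note: 0% = DMSO without peptide and 100% = 100 nM NTR1 peptide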
GRIN3A LBD mod: modulates the human NR3A ligand-binding domain; NR3A LBD differential scanning fluorimetry, Tm shift; 0% = protein alone, 100% = glycine-bound protein; Tm shift relative to glycine control, % at 25 µM; 2.5% of 340,000 active; AID 1259313;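 active = melting temperature shift of at least 10% of the positive control shift, at one fixed dose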
Cardio protect: modulators protecting cardiomyocytes from myocardial damage | H9c2 cardiomyocytes, H2O2 injury protection, ATPLite, 2 h | protection from H2O2 cell death, % at 20 µM | 0.63% of 360,000 active;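 active = compounds giving at least 50% protection of heart cells from peroxide-induced death in the single-dose screen, raw or plate-pattern-corrected value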;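 note: 0% = DMSO wells with peroxide and 100% = DMSO wells without peroxide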
Mot1-301 SUMO: inhibitors of SUMOylation pathway: yeast Mot1-301 growth rescue; S. cerevisiae Mot1-301 growth rescue, ATP luminescence, 38.5C; percent above DMSO median, 100 means doubled; growth rescue, % at 18.8 µM; 1% of 320,000 active; AID 2716;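 active = every valid replicate shows activation above 250% relative to neutral control wells; inactive = the rest, any valid replicate at or below 250%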;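 note: OY570 slx delta 5 strain wells were the positive control but not used for scaling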
AI-2 QS modul: Vibrio harveyi AI-2 quorum sensing modulation; Vibrio harveyi JMH597 AI-2 luminescence/OD600 ratio, 9 h; active compounds read low; strain lacks LuxN and CqsS sensors; 0 = neutral-control median; activity change, % at 7.5 µM; 0.4% of 300,000 active; AID 2094; in the data active = activity change below about -75%, passing the limit was not always enough;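 note: luminescence divided by OD600 gain over 9 h not by final OD600 alone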
AHR act: activates the human aryl hydrocarbon receptor; P35869; AHR-responsive luciferase reporter cells, luminescence; activation, % at 5 µM; 2.5% of 320,000 active; AID 2796; in the data active = activation above about 47%;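 note: 0% = vehicle wells and 100% = reference agonist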
Target sequence (P35869 whole entry, looked up): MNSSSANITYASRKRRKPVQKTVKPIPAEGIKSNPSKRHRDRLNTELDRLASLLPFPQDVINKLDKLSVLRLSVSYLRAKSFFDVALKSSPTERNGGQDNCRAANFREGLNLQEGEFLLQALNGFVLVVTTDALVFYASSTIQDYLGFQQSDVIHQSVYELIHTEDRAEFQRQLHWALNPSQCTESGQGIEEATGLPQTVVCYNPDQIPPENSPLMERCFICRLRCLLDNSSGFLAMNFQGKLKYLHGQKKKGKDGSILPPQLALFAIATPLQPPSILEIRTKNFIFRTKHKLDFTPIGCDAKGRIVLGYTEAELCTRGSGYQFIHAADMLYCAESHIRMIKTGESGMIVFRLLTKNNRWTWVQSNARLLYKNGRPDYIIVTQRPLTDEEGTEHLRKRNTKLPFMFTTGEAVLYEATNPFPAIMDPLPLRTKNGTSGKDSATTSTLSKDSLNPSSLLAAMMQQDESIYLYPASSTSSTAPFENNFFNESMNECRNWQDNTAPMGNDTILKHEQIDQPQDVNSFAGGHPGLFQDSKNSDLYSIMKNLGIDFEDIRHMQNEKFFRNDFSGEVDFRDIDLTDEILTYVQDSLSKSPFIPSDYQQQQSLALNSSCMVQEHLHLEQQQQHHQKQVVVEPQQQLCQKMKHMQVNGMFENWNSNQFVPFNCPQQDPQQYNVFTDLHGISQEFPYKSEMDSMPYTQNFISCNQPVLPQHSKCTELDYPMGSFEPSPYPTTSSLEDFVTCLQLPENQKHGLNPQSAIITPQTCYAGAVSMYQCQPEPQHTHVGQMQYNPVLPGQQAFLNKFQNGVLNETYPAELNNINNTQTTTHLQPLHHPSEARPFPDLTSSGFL
AHR act cf: human AHR activation, confirmation | activation, % at 9 µM | human cells, AHR-responsive luciferase reporter, luminescence | 87% of 2,300 active | shares compounds with AHR act; in the data active = activation above about 49%;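 note: HepG2 hepatoma cells carrying a DRE-driven firefly luciferase reporter; 0% = vehicle wells and 100% = reference agonist wells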
PXR act counter: counter-screen for AHR activators: human PXR activators | shares compounds with AHR act | cell-based PXR reporter, luciferase luminescence | activation, % at 11.6 µM | 88% of 2,300 active; in the data active = activation above about 11%;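 note: human hepatoma DPX-2 cells expressing full-length human PXR; 0% = DMSO and 100% = reference agonist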
An asterisk follows results filed as active; . = no result shown. Hits are enriched below; roughly 6.2% of the tested compounds scored in any of these assays.

SMILES | NTR1 agonist | GRIN3A LBD mod | Cardio protect | Mot1-301 SUMO | AI-2 QS modul | AHR act | AHR act cf | PXR act counter
Cc1ccc(C(=O)NC(=S)Nc2cccc3nsnc23)cc1 | 0.5 | -0.1 | -19.7 | 7.9 | 17.7 | 21.4 | . | .
CCc1cc(C(=O)N2CCCC(Nc3ccc(F)c(F)c3)C2)n(C)n1 (stereo not given) | -0.6 | 2.1 | 0.5 | -5.3 | 9.7 | -1.4 | . | .
Cc1cc(N/N=C/c2ccccc2O)c2ccccc2n1 | 6.2 | -7.8 | -6.0 | 4.7 | 1.9 | 106.9* | 123.6* | 13.1*
CCOc1ccc2nc(NC(=O)Nc3cccs3)sc2c1 | 3.2 | 26.1* | -30.1 | 1.6 | 5.2 | 95.6* | 90.2* | 12.0*
O=C1NC(=S)SC1=Cc1ccccn1 | . | . | -2.2 | . | . | . | . | .
N#Cc1c(SCC(N)=O)nsc1SCc1ccccc1Cl | 1.5 | -37.3 | -20.7 | -13.8 | 11.0 | 101.2* | 83.0* | 22.4*
C#CCOCCOCCOCCNc1nc(N2CCN(C(=O)[C@H]([C@@H](C)CC)n3cc(CCCN=C(N)N)nn3)CC2)nc(N2CCN(C(=O)[C@H]([C@@H](C)CC)n3cc(CCC(=O)O)nn3)CC2)n1 | . | 2.3 | 1.5 | . | . | . | . | .
C/C(=N/NC(=O)c1ccc(Br)o1)c1cccc(NC(=O)c2ccc(F)cc2)c1 | 3.4 | -3.0 | 29.0 | -2.2 | 14.9 | 4.4 | . | .
Cc1ccc(N=Nc2ccc(O)c3ncccc23)cc1C | -0.9 | -5.7 | 17.1 | -18.1 | 26.5 | 46.1 | . | .
O=C(NNC(=O)c1ccccc1Cl)c1ccc2c(c1)OCCO2 | -1.1 | 1.2 | -10.4 | 2.1 | . | 2.1 | . | .
Cc1cc(C)c2sc(NC(=O)C3CC3)nc2c1 | 4.5 | 0.1 | -7.8 | -4.5 | -4.0 | 106.0* | 117.5* | 58.7*
COc1ccccc1C(=O)NCC(=O)N/N=C/c1cn[nH]c1-c1ccccc1 | 0.2 | 3.3 | 9.6 | 6.2 | 5.0 | 155.7* | 111.3* | 12.0*
COc1ccc(NS(=O)(=O)c2ccc(C)cc2)c([N+](=O)[O-])c1 | 2.5 | -1.3 | -3.1 | 399.0 | 13.4 | 2.3 | . | .
COc1ccc(NC(=O)C/C(C)=N/NC(=O)c2ccccn2)c(OC)c1 | -0.7 | -0.9 | 1.7 | -0.4 | 11.2 | 5.2 | . | .
CCOc1ccccc1C(=O)Nc1cccc2ccccc12 | 3.1 | 0.3 | -7.5 | 1.5 | 6.7 | 88.0* | 62.9* | 34.1*
c1ccc(OCCOc2ncnc3sccc23)cc1 | -0.5 | -1.0 | 12.6 | -18.4 | -6.3 | 137.6* | 121.4* | 45.0*
O=C(NCC1CCCO1)c1ccc(NC(=O)c2cccc([N+](=O)[O-])c2)cc1 (stereo not given) | -0.6 | -14.3 | 4.8 | -5.1 | 1.7 | 0.0 | . | .
Cc1cc(C)c(C#N)c(OCC(=O)c2ccc(Br)cc2)n1 | 6.5 | 0.5 | -11.5 | -20.8 | 2.7 | 101.3* | 106.2* | 19.8*
Cc1ccc(F)c(NC(=S)Nc2cccc3ccccc23)c1 | 2.2 | . | -6.1 | -12.9 | -6.7 | 94.4* | 9.1 | 106.4*
O=C(N/N=C/c1cccc([N+](=O)[O-])c1)c1c[nH]c2ccccc12 | -0.3 | 27.2* | 10.1 | 7.1 | 40.8 | 97.4* | 139.7* | 19.1*
O=S(=O)(Nc1ccc(-n2cccc2)cc1)c1ccc(F)cc1 | 0.8 | -10.4 | -6.9 | 16.5 | 16.0 | -0.9 | . | .
O=C(Cc1ccccc1)NCC(=O)Nc1ccccc1Br | -0.3 | -1.8 | 2.0 | -1.6 | 22.4 | 0.4 | . | .
Cn1cc(C(=O)N/N=C/c2cccc([N+](=O)[O-])c2)c2ccccc21 | 2.8 | 9.4 | 5.5 | -17.8 | 23.8 | 98.7* | 41.2 | 19.3*
O=C1C(C=Nc2ccccc2O)=C(O)c2ccccc21 | 1.9 | -1.9 | -12.7 | -17.4 | 6.4 | 43.3 | . | .
Cn1nc(-c2ccccc2)cc1NC(=O)c1ccccc1 | -1.2 | -0.7 | 2.0 | -1.4 | -3.9 | 7.6 | . | .
SMILES | NTR1 agonist | GRIN3A LBD mod | Cardio protect | Mot1-301 SUMO | AI-2 QS modul | AHR act | AHR act cf | PXR act counter
O=C(Nc1nc2c(s1)COc1ccccc1-2)c1cccs1 | 11.2 | -1.0 | -23.1 | 30.9 | 19.6 | 129.4* | 129.0* | 16.2*
CN(C)S(=O)(=O)Oc1ccc(Cl)cc1C(=O)Nc1ccc(F)cc1F | 0.7 | -0.4 | -4.3 | -9.2 | -6.9 | 80.5* | 80.5* | 191.2*
O=C(C(Br)=Cc1ccccc1)c1ccccc1 | . | 5.8 | -6.9 | . | . | . | . | .
COc1cc(-c2nc3ccccn3c2/N=C/c2cc(OC)c(OC)c(OC)c2)ccc1O | 0.8 | 0.5 | 28.0 | -0.3 | 18.0 | 4.9 | . | .
CN(Cc1nccn1C)C(=O)c1cc(COc2cccc(C(F)(F)F)c2)on1 | -1.3 | -3.1 | -4.1 | -3.1 | 20.3 | 1.2 | . | .
Cc1ccc(-c2cc(-c3cccs3)[nH]n2)c(O)c1 | 4.8 | -1.2 | -13.2 | 47.1 | 9.5 | 109.1* | 118.0* | .
Cc1cc(C)n2nc(-c3ccc(Br)cc3)cc2n1 | -0.3 | 0.1 | -6.1 | 9.5 | 11.3 | 134.2* | 96.5* | 29.9*
CCN(CC)CCCN1CC(=O)N2[C@@H](Cc3c([nH]c4ccccc34)C2(C)C)C1=O | -0.9 | -0.3 | 4.0 | -14.9 | 20.8 | 2.2 | . | .
CCc1cccc2sc(NC(=O)C3CC3)nc12 | 0.2 | 12.3* | 5.2 | -4.9 | 11.5 | 91.0* | 118.6* | 12.9*
Clc1cccc(/C(Cc2nc3ccccc3[nH]2)=N\Nc2ccccc2)c1 | 5.9 | 13.5* | -11.4 | 28.8 | 6.4 | 102.1* | 95.7* | 42.5*
Cc1ccccc1Nc1n[nH]c(C)c1[N+](=O)[O-] | 3.1 | -6.1 | -5.1 | 22.8 | 11.0 | 80.1* | 106.5* | 22.2*
N#CCCN(CCCN1CCOCC1)CN1C(=O)c2ccccc2C1=O | . | . | 1.2 | . | . | . | . | .
COc1ccc(Cn2cc(Cn3c4ccccc4c(=O)n3C(C)C)nn2)cc1 | . | . | 6.5 | . | . | . | . | .
COc1ccc(CCNC(=O)COC(=O)c2sc(C)nc2C)cc1 | -1.1 | 0.2 | 9.3 | . | . | -0.3 | . | .
Nc1nc2ccccc2n1/N=C/c1ccc([N+](=O)[O-])s1 | 2.1 | -0.7 | -17.6 | 26.3 | 21.6 | 127.6* | 79.0* | 11.4*
COc1ccc(C(C)=NNC(=O)c2cccc(S(=O)(=O)N3CCCC3)c2)cc1 | -0.9 | 3.8 | 2.7 | 8.8 | . | 2.7 | . | .
c1cn(CCCNc2ncnc3sc4c(c23)CCC4)cn1 | 0.5 | 0.1 | 0.6 | -3.8 | 27.9 | 128.0* | 91.7* | 17.8*
COc1ccc(Nc2nccc(-c3cccc(N)c3)n2)cc1 | 4.0 | 5.6 | -2.9 | 3.8 | -3.0 | 132.2* | 54.5* | 30.4*
